Assay in all cases: DAPPL (digital affinity profiling via proximity ligation, sequencing); 10 mM Tris-HCl pH 7.5, 50 mM NaCl, 1 mM DTT, 4% glycerol, room temperature, 30 min; GST-TFs on glutathione beads, 16-mer random dsDNA library, 0.1% formaldehyde crosslink after washing; high values mean tight binding
What all share (settings): protein: recombinant; tags: N-terminal GST; dsDNA, one strand shown

Assay [1] concerns the target T1, FLI1 (Homo sapiens, UniProt Q01543 1-452).
T1 sequence: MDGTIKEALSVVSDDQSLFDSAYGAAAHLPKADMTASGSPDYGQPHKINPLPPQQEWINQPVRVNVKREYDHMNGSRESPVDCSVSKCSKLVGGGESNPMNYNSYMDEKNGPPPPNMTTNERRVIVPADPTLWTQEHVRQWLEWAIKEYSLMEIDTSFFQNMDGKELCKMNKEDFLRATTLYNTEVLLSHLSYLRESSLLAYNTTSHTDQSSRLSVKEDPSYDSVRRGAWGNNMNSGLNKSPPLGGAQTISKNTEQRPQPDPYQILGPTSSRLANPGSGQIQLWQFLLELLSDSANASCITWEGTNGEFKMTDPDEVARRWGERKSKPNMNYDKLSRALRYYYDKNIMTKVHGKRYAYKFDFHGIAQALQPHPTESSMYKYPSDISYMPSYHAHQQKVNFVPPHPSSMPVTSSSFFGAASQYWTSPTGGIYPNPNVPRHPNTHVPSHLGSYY
The essentials: (§1)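 Binding signal is defined as a hexamer's read frequency for one factor over its frequency for the tag-only sample. To obtain reads, GST-fused human transcription factors were expressed in yeast, captured on glutathione beads, barcoded with DNA and pooled with that sample. Pools met 200 nmole of a 16-mer random double-stranded DNA library in Tris/NaCl/DTT/glycerol buffer for 30 min at room temperature before washing, 0.1% formaldehyde crosslinking, proximity ligation (BsaI/T4 ligase, 1 h, 37 °C), PCR and Illumina NextSeq500 sequencing.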

Assay [2] has as its target T2, ELK1 (Homo sapiens, UniProt P19419 1-428).
T2 sequence: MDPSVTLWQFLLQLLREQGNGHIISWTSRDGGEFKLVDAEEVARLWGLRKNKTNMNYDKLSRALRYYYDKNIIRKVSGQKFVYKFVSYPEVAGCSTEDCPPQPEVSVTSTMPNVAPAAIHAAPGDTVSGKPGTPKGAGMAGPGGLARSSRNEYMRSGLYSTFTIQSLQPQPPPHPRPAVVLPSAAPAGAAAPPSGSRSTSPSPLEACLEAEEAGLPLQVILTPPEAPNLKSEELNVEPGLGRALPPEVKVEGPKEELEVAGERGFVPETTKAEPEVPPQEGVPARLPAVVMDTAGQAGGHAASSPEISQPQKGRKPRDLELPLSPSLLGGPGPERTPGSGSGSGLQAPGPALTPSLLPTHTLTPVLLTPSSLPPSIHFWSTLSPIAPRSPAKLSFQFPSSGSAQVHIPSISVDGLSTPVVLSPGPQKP
In a few lines: as §1

Assay [3] deals with T3, GABPA (Homo sapiens, UniProt Q06546 1-454).
T3 sequence: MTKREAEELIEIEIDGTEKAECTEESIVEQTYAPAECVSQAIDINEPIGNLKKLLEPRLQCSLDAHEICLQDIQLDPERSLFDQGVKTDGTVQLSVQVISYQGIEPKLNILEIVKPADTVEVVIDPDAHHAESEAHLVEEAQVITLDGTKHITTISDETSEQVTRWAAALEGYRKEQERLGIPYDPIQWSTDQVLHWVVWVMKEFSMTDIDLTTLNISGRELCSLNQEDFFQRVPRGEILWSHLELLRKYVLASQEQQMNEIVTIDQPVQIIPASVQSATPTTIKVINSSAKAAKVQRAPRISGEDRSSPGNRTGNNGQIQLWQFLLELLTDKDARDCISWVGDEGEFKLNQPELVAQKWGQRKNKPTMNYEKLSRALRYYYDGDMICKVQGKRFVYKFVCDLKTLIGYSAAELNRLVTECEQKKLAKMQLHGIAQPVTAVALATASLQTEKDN
In a few lines:
as §1

The target in assay [4] is T4, ERG (Homo sapiens, UniProt P11308 1-479).
T4 sequence: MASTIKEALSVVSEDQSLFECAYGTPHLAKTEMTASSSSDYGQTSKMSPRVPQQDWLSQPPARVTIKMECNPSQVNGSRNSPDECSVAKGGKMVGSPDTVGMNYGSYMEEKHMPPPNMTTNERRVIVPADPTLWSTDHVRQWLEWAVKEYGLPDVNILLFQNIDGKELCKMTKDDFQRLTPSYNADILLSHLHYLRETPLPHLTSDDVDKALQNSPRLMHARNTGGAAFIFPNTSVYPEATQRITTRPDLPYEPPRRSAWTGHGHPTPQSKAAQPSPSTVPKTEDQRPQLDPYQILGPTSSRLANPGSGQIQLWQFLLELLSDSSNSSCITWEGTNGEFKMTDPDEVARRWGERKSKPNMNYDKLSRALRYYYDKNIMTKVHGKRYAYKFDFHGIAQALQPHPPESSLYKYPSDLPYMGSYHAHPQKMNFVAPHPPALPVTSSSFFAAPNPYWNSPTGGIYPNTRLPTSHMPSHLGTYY
The essentials: as §1

The target in assay [5] is ELF1 (Homo sapiens, UniProt P32519 1-619). In a few lines:
as §1

In assay [6] the target is T5, EHF (Homo sapiens, UniProt Q9NZC4 1-300).
T5 sequence: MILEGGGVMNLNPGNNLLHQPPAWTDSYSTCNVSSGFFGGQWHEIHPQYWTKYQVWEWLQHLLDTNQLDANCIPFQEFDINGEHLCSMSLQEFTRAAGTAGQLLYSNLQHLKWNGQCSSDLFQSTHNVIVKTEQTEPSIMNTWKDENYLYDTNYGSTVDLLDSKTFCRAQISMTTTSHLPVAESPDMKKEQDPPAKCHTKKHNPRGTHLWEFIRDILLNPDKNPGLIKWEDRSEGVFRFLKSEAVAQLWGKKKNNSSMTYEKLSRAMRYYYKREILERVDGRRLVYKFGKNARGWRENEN
In a few lines: as §1

Assay [7] concerns the target SPI1 (Homo sapiens, UniProt P17947 1-270). In a few lines: as §1
Assay [8] addresses SPIB (Homo sapiens, UniProt Q01892 1-262). In a few lines: as §1
In assay [9] the target is T6, ELK3 (Homo sapiens, UniProt P41970 1-407).
T6 sequence: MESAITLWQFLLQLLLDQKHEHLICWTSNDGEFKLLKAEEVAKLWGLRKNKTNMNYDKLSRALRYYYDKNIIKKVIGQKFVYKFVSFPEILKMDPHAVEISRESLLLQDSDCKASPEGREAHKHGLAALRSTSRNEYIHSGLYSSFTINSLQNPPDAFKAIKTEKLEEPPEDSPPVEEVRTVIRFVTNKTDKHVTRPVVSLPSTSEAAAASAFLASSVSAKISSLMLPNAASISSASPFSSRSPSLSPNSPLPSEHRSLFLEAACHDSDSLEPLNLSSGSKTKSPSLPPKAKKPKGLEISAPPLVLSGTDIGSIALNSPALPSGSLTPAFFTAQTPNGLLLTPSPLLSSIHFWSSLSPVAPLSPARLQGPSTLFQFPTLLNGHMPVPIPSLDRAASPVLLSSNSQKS
In a few lines:
as §1

In assay [10] the target is T7, FEV (Homo sapiens, UniProt Q99581 1-238).
T7 sequence: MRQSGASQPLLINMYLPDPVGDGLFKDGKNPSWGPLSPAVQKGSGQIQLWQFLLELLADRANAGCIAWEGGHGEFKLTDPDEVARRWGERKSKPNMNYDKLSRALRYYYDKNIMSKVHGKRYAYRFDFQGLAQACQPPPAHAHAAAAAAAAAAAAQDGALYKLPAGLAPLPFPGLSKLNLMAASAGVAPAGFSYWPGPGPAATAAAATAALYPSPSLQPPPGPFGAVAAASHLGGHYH
In a few lines: as §1

Assay [11] addresses ETV5 (Homo sapiens, UniProt P41161 1-510). In a few lines: as §1
For assay [12], the target named is T8, SPIC (Homo sapiens, UniProt Q8N5J4 1-248).
T8 sequence: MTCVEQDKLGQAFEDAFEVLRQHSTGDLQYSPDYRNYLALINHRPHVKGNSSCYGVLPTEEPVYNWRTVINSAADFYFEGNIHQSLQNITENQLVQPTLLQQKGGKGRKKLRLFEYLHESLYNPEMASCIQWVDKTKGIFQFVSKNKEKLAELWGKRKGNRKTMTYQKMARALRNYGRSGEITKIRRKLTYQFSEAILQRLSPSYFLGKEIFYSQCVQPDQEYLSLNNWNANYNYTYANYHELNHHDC
The essentials:
as §1

In assay [13] the target is ELF4 (Homo sapiens, UniProt Q99607 1-663). In a few lines: as §1
Chain of ELF4 (Q99607 whole entry): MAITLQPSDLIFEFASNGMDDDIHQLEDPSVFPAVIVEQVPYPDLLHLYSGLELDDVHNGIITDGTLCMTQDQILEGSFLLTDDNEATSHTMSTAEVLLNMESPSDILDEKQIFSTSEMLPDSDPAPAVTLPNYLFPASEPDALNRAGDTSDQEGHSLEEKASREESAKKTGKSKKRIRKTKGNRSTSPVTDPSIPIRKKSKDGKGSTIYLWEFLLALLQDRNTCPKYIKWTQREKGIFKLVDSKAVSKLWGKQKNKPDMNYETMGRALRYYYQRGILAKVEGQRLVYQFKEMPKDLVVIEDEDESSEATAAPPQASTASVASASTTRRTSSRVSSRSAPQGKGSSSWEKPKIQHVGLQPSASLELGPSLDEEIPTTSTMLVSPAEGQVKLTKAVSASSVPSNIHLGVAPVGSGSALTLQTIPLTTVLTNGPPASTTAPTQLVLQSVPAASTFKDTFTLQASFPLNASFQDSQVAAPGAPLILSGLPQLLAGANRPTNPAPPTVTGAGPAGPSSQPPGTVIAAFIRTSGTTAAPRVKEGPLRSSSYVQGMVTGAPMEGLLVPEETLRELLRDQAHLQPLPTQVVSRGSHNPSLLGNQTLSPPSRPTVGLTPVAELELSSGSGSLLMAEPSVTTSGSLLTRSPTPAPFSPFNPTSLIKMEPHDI
Assay [14] concerns the target T9, ELK4 (Homo sapiens, UniProt P28324-2 1-405).
T9 sequence: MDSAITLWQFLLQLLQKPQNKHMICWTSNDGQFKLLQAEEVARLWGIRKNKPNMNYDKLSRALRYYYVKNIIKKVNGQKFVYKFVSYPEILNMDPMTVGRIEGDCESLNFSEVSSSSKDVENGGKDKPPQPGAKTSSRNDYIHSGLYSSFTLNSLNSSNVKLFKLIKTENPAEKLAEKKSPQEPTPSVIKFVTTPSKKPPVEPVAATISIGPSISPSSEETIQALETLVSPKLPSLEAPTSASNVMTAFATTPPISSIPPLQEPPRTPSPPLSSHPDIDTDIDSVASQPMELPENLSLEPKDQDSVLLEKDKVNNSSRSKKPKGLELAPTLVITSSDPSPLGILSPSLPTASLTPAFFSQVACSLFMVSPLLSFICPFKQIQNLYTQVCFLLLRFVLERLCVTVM
In a few lines: as §1

Assay [15] concerns the target T10, ETV2 (Homo sapiens, UniProt O00321 1-342).
T10 sequence: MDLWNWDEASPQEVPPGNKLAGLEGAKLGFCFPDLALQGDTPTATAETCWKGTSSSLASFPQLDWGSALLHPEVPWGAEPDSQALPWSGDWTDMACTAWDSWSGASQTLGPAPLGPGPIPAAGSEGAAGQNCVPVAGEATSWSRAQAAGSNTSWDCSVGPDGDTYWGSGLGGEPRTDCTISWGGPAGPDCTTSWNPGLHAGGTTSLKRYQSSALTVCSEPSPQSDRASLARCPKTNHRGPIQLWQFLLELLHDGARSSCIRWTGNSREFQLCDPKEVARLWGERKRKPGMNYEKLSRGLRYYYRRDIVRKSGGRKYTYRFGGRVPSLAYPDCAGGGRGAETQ
The essentials: as §1

The target in assay [16] is T11, ELF3 (Homo sapiens, UniProt P78545 1-371).
T11 sequence: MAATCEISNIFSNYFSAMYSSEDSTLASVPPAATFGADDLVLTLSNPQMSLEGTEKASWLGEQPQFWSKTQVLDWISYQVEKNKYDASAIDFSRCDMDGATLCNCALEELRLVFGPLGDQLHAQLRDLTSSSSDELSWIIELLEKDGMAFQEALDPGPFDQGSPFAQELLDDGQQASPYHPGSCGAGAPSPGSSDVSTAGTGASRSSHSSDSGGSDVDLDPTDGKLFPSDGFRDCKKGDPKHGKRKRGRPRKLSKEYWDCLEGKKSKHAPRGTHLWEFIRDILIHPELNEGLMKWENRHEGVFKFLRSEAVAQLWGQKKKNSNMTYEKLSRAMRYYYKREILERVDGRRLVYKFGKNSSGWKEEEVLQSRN
In a few lines: as §1

Assay [17] concerns the target ETV1 (Homo sapiens, UniProt P50549 1-477). In a few lines: as §1

Chain of SPIB (Q01892 whole entry): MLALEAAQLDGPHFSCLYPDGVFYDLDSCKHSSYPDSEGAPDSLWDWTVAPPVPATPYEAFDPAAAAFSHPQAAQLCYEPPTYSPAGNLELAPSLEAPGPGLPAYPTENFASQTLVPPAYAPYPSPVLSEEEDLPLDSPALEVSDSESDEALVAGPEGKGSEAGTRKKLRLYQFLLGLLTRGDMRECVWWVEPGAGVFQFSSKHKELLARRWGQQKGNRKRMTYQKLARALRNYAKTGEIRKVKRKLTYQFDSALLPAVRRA
Chain of ELF1 (P32519 whole entry): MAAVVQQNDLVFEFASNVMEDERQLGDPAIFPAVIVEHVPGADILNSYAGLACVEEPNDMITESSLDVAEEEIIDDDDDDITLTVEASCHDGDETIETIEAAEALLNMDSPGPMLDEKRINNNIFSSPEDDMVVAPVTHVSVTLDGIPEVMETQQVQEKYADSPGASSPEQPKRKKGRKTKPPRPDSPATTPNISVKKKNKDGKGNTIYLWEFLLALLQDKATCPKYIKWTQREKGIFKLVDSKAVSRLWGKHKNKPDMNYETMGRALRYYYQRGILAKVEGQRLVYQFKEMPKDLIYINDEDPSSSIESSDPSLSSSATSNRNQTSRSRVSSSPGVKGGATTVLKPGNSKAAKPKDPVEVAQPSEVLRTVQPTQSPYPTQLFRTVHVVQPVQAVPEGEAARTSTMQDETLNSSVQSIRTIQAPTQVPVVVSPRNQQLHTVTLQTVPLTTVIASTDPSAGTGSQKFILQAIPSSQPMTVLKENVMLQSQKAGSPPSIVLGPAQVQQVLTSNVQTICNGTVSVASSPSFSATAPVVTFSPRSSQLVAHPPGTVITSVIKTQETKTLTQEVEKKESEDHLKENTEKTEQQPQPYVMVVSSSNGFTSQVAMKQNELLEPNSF
Chain of ETV1 (P50549 whole entry): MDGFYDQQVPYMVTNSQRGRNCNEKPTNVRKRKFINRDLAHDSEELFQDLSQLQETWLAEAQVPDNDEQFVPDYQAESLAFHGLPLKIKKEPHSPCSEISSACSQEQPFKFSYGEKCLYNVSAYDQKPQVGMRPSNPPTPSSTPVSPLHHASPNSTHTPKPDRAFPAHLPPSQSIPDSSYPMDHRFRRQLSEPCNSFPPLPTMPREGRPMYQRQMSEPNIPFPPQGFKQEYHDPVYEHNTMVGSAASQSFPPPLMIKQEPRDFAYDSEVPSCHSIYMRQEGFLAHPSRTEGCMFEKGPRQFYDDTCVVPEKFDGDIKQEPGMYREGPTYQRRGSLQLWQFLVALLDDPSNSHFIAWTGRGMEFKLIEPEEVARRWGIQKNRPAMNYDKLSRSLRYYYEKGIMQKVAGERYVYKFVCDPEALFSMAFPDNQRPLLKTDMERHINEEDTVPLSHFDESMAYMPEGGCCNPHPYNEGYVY
Chain of ETV5 (P41161 whole entry): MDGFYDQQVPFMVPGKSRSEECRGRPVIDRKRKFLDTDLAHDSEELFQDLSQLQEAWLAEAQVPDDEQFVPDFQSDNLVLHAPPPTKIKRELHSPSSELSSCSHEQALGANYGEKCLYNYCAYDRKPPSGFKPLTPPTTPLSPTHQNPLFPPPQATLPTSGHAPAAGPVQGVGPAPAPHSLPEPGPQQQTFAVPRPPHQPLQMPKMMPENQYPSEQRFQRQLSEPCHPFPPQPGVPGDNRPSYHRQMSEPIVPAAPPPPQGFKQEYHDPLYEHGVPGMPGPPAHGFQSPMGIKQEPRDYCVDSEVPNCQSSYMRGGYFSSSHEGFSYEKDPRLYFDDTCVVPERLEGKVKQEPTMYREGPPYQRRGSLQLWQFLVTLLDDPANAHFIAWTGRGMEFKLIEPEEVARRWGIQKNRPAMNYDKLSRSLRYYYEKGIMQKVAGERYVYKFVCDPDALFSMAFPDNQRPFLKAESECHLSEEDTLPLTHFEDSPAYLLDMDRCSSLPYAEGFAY

For GTATGC, the binding signal was 1.22 fold enrichment (6-mer frequency, TF over GST control) in [1]; 1.24 fold enrichment (6-mer frequency, TF over GST control) in [2]; 1.17 fold enrichment (6-mer frequency, TF over GST control) in [3]; 1.11 fold enrichment (6-mer frequency, TF over GST control) in assay [4]; 1.2 fold enrichment (6-mer frequency, TF over GST control) in assay [5]; 1.14 fold enrichment (6-mer frequency, TF over GST control) in assay [6]. Further, the binding signal in assay [7] is 1.23 fold enrichment (6-mer frequency, TF over GST control); in [8], 1.2 fold enrichment (6-mer frequency, TF over GST control); in assay [9], 1.13 fold enrichment (6-mer frequency, TF over GST control); in assay [10] it was 1.15 fold enrichment (6-mer frequency, TF over GST control); in assay [11] it was 1.17 fold enrichment (6-mer frequency, TF over GST control); in assay [12], 1.14 fold enrichment (6-mer frequency, TF over GST control). Besides, the binding signal in [13] is 1.16 fold enrichment (6-mer frequency, TF over GST control); in assay [14], 1.23 fold enrichment (6-mer frequency, TF over GST control); in assay [15], 1.25 fold enrichment (6-mer frequency, TF over GST control); in [16], 1.1 fold enrichment (6-mer frequency, TF over GST control); in assay [17], 1.12 fold enrichment (6-mer frequency, TF over GST control).
Turning to TGTCCA, the binding signal is 1.18 fold enrichment (6-mer frequency, TF over GST control) in [1]; 1.18 fold enrichment (6-mer frequency, TF over GST control) in assay [2]; 1.1 fold enrichment (6-mer frequency, TF over GST control) in [3]; 1.19 fold enrichment (6-mer frequency, TF over GST control) in [4]; 1.19 fold enrichment (6-mer frequency, TF over GST control) in [5]; 1.16 fold enrichment (6-mer frequency, TF over GST control) in assay [6]. Moreover, the binding signal in [7] was 1.08 fold enrichment (6-mer frequency, TF over GST control); in assay [8], 1.13 fold enrichment (6-mer frequency, TF over GST control); in assay [9] it was 1.14 fold enrichment (6-mer frequency, TF over GST control); in [10] it was 1.11 fold enrichment (6-mer frequency, TF over GST control); in assay [11], 1.15 fold enrichment (6-mer frequency, TF over GST control); in assay [12], 1.17 fold enrichment (6-mer frequency, TF over GST control). Further, the binding signal in [13] was 1.16 fold enrichment (6-mer frequency, TF over GST control); in assay [14], 1.11 fold enrichment (6-mer frequency, TF over GST control); in assay [15], 1.3 fold enrichment (6-mer frequency, TF over GST control); in assay [16], 1.06 fold enrichment (6-mer frequency, TF over GST control); in assay [17] it was 1.04 fold enrichment (6-mer frequency, TF over GST control).

Source of the values: publication PMC7862700, “An all-to-all approach to the identification of sequence-specific readers for epigenetic DNA modifications on cytosine”.
